This is a sample that favours compounds with a hit; in the whole collection about 4.8% have one here.
DAX1 inh-1: inhibits human nuclear receptor DAX1; P51843; HEK293 Gal4-DAX1 luciferase reporter, luminescence; inhibition, % at 6.75 µM; 340,000 compounds, 0.99% hits;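 active = inhibition above the mean over all tested compounds plus 3 SD, cut at about 4.2% in these data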;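 also: 0% = DAX1-transfected cells with DMSO and 100% = empty-vector control cells with DMSO; inhibition shows as a rise in luminescence from relieved DAX1 repression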
Target sequence (P51843 207-470 limits assumed): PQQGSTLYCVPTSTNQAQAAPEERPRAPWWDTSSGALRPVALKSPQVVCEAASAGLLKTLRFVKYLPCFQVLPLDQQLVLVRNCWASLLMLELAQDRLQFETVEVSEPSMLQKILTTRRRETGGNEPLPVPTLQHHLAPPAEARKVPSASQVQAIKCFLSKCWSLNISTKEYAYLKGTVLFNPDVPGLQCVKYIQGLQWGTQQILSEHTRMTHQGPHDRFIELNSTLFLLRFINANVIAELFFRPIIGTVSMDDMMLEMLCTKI
ssDAF-12 act: activates DAF-12 receptor from parasite S. stercoralis; 370,000 compounds, 1% hits; activation, % at 6.8 µM; AID 652126; HEK293 ssDAF-12/GRIP1 lit1-tk-luc reporter, luminescence; % of 3 µM dafachronic acid response;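 active = activation above the mean over all tested compounds plus 3 SD, cut at about 0.9% in these data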;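 also: 0% = DMSO-only wells and 100% = 3 µM delta7-dafachronic acid wells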
DAX1 inh-2: DAX1 (NR0B1) inhibition, primary screen | HEK293T StAR-luciferase reporter, SF-1/DAX-1 repression relief | inhibition, % at 6.8 µM | 370,000 compounds, 1.1% hits | AID 652010;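 active = inhibition above the mean over all tested compounds plus 3 SD, cut at about 3.6% in these data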;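 also: 0% = DAX-1 cells with DMSO and 100% = cells lacking DAX-1 with DMSO; higher inhibition means more luminescence from relief of DAX-1 repression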
SMARCA2 act: SMARCA2 function activation, primary screen; activation, % at 9.1 µM; MG213 cells, MMTV-luciferase reporter, dexamethasone, overnight; AID 652017; 370,000 compounds, 1% hits; in the data active = activation above about 7.8%;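 also: 0% = vehicle wells and 100% = reference activator wells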
hgDAF-12 ag: activates the H. glycines DAF-12 receptor ligand-binding domain. activation, % at 6.8 µM. 370,000 compounds, 1.8% hits. AID 687014. HEK293 GAL4-hgDAF12 UAS-luciferase reporter, agonist luminescence; normalized to butyrate control;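 active = activation above a cutoff set at the mean of all screened compounds plus 3 SD, cut at about 10% in these data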;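 also: 0% = DMSO wells and 100% = sodium butyrate wells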
hcDAF-12 act: H. contortus DAF-12 activation, primary screen | HEK293 hcDAF-12 lit1-tk-luc reporter, luminescence; 0% DMSO, 100% Δ7-dafachronic acid | activation, % at 6.8 µM | 370,000 compounds, 1.4% hits | AID 652067;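 active = activation above the mean of all tested compounds plus 3 SD, cut at about 5.5% in these data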;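 also: 100% = response to 3 µM Δ7-dafachronic acid high control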
SMARCA2 act conf: SMARCA2 activation, confirmation screen. shares compounds with SMARCA2 act. MG213 cells, MMTV-luciferase with dexamethasone, luminescence, overnight; MG213 cells expressing E1A, Rb sequestered; DMSO wells 0%, reference activator 100%. activation, % at 9.1 µM. 3,500 compounds, 30% hits;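 active = activation above its plate's cutoff, the mean activation of tested wells plus 3 SD, cut at about 7.9% in these data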
GAL4-VP16 Luc: GAL4-VP16 reporter activation counter-screen | shares compounds with SMARCA2 act | HEK293 GAL4-VP16 pG5luc reporter, luciferase luminescence; scaled: DMSO wells 0%, SAHA wells 100% | activation, % at 9.1 µM | 3,500 compounds, 41% hits | AID 686939;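 active = activation above the solvent-only control well mean plus 3 SD, averaged across control plates, cut at about 5.2% in these data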
* = called active by the depositor; / = no result shown.

SMILES	DAX1 inh-1	ssDAF-12 act	DAX1 inh-2	SMARCA2 act	hgDAF-12 ag	hcDAF-12 act	SMARCA2 act conf	GAL4-VP16 Luc
O=C(COC(=O)c1ccc(Cl)nc1)Nc1ccc2c(c1)CCC2	0	-1	1	9.1*	1	-1	-1	0
O=C(CN1C(=O)C2(OCCCO2)c2ccccc21)NCc1ccc2ccccc2c1	/	-1	-1	-4	-4	-2	/	/
COc1ccc(Cc2c(-c3ccccc3)nc3ccc(Cl)cn23)c(C)c1	/	0	2	4	5	2	/	/
O=C(CN(c1cccc([N+](=O)[O-])c1)S(=O)(=O)c1ccccc1)N(Cc1ccccc1)Cc1ccccc1	1	-1	-1	9.9*	-1	2	-3	-1
CCONc1ncnc2nonc12	0	-2	0	-1	-2	1	/	/
O=C(COC(=O)/C=C/c1ccc(Cl)cc1Cl)NCC1CCCO1 (configuration not stated)	0	-1	1	8.7*	1	1	2	0
CCCn1c(CC)nc([N+](=O)[O-])c1S(=O)(=O)c1ccccc1	-2	0	-1	10*	10	-2	-12	-1
Cn1cccc1C(=O)OCc1ccc(C(C)(C)C)cc1	0	-1	1	11*	3	0	7	6.4*
CC(C)c1ccc(NC(=O)COC(=O)C2CCCCC2)cc1	0	-1	1	8.4*	0	-1	0	1
O=C1NC2c3c(Cl)sc(Cl)c3C(=O)C2O1 (configuration not stated)	0	-1	0	15*	-1	0	9.0*	1
Cc1[nH][nH]c(=O)c1C(c1ccccc1[N+](=O)[O-])C(C#N)C#N (configuration not stated)	1	-1	0	0	2	1	/	/
Cc1onc(-c2c(F)cccc2Cl)c1C(=O)NC(=S)NC1CCS(=O)(=O)C1 (configuration not stated)	0	-1	0	15*	-3	2	0	0
Nc1nc2n(n1)C(c1cccs1)CC(c1ccccc1)N2 (configuration not stated)	-1	-2	0	1	-1	-2	/	/
Clc1cccc(-c2nc3ccc(Cl)cn3c2Cc2ccccc2)c1	/	-1	2	8.2*	5	-1	1	4
COc1ccc(N2C(=O)c3n[nH]c(C(C)C)c3C2c2ccc(F)cc2)cc1 (configuration not stated)	/	-1	0	-2	0	-2	/	/
O=C(c1ccccc1)c1ccc2c(c1)OCCOCCOCCO2	2	-1	0	-4	-2	0	/	/
CN(Cc1cn(Cc2ccccc2)nn1)S(=O)(=O)c1ccccc1Br	/	-2	0	0	0	-2	/	/
CCCCNc1nc(N)nc(-c2cc(Cl)ccc2O)n1	0	-1	2	17*	10	3	14*	13*
O=C(c1cccc(Br)c1)N1CCN(C(=O)N2CCOCC2)CC1	1	-1	0	1	-1	0	/	/
CC(C)(O)[C@H]1Cc2cc3ccc(=O)oc3cc2O1	1	-1	1	9.1*	6	0	11*	6.2*
O=C(N/N=C/c1ccc2c(c1)OCO2)C1COc2ccccc2O1 (configuration not stated)	2	-1	0	8.5*	1	-1	5	1
COC(=O)C1CN(Cc2cn(Cc3ccccc3)nn2)CCS(=O)(=O)N1Cc1ccc(Cl)cc1 (configuration not stated)	/	-2	0	-5	-1	-2	/	/
COCCn1c(SCC(=O)Nc2ccccc2OC)nc2c([nH]c3ccccc32)c1=O	-1	0	-2	-2	0	4	/	/
Cn1cnc([N+](=O)[O-])c1Sc1ncn[nH]1	-1	-1	1	8.3*	1	0	1	0
CN(C)CCCNC(=O)C[C@@H]1CC[C@@H]2[C@H](COc3ccc(NC(=O)c4cccc(F)c4)cc3C(=O)N2C)O1	/	-1	1	-1	-2	0	/	/
SMILES	DAX1 inh-1	ssDAF-12 act	DAX1 inh-2	SMARCA2 act	hgDAF-12 ag	hcDAF-12 act	SMARCA2 act conf	GAL4-VP16 Luc
CCc1nnc(NC(=O)c2cccc(NC(=O)C(C)C)c2)s1	0	0	2	8.8*	4	0	4	5.9*
C/C(=N\NC(=O)c1cccc(C)c1)c1cccc(NC(=O)c2ccco2)c1	2	-1	0	11*	8	1	3	1
COC(=O)c1ccc(N2CCC(C)CC2)c(N)c1	2	0	1	3	4	2	/	/
O=C(Nc1ccccc1)c1nccn1Cc1ccc(F)cc1	2	0	1	9.9*	3	0	3	3
CCCCOc1ccc(C(=O)NC2CCCCN(Cc3ccc(C)cc3)C2=O)cc1 (configuration not stated)	/	-2	-3	-5	-1	-3	/	/
CCOC(=O)[C@@H](CCc1ccccc1)N[C@@H](C)C(=O)N1CCC[C@H]1C(=O)O	/	-1	1	-3	3	1	/	/
CCCCn1c(SCc2nc3ccccc3s2)nc2ccccc2c1=O	1	0	1	-3	1	1	/	/
CC(=O)Nc1nnc(COc2ccccc2)s1	1	-1	0	8.4*	3	-1	4	3
CC(=O)Nc1ccc(NC(=O)COC(=O)c2c(C)nn(-c3ccccc3)c2C)cc1	0	-1	-2	-2	3	-2	/	/
Fc1ccc(OCc2nc3ccccc3s2)cc1	2	1.1*	2	9.1*	11*	6.2*	7	12*
COc1nc(=O)n(C2C=CC(=O)O2)cc1F (configuration not stated)	1	-1	0	15*	-1	-1	23*	5.7*
Clc1ccc(Nc2ncnc3c2cnn3-c2ccccc2)cc1	1	-2	2	0	2	0	/	/
CCOCc1nnc(NC(=O)c2ccc3c(c2)OCO3)s1	1	0	4	3	4	2	/	/
Clc1ccccc1-c1csc(Nc2cccnc2)n1	0	0	0	-1	4	4	/	/
O=S1(=O)CC2c3ccccc3CN2CN1C1CCCC1 (configuration not stated)	/	0	0	5	0	2	/	/
